# Rows were chosen to be rich in hits. Some 2.4% of all compounds tested hit in one or more screens of this group.
# FEN1 inh – qHTS Assay for the Inhibitors of Human Flap endonuclease 1 (FEN1); AID 588795, 2011; Potency, µM (titrated, usually from 114 µM), actives largely listed as inhibitors; 0.35% of 390,000 active; Recombinant FEN1 flap cleavage, fluorescence, 15 min; P39748; note: nearly all actives have a fitted effect of over 65% in size
#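 Recombinant FEN1 (10 nM) was preincubated with pin-transferred compounds for 15 min at room temperature, then flap DNA substrate (50 nM final) was added. Plates were read at 0 and 15 min, and normalized concentration–response data were fitted to a four-parameter Hill equation.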
# POLI inh – qHTS for Inhibitors of Polymerase Iota | 1% of 390,000 active | Pol iota fluorescent replication assay, 10 min | AID 588590, 2011 | Potency, µM (doses to about 115 µM), actives largely listed as inhibitors
#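 Fluorescent replication assay read twice, at 0 min and 10 min after adding 50 nM (final) substrate. Enzyme (10 nM) and compounds were first incubated 15 min at room temperature; enzyme-free buffer wells were negative controls.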
# TDP1 inh – qHTS Assay for Inhibitors of Tyrosyl-DNA Phosphodiesterase (TDP1) | 0.28% of 350,000 active | recombinant TDP1, AlphaScreen DNA substrate cleavage | Potency, µM (top dose mostly 130 µM), usual class: inhibitors | Tyrosyl-DNA phosphodiesterase 1 (Homo sapiens), Q9NUW8; note: nearly all actives have a fitted effect of over 40% in size
#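 Compounds were preincubated with Tdp1 (1 nM final) for 15 min at room temperature before substrate (15 nM final) started a 5 min reaction; beads (10 ug/ml final) were then added for 10 min before AlphaScreen detection.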
# Pol kappa inh – qHTS for Inhibitors of Polymerase Kappa; DNA polymerase kappa (Homo sapiens), Q9UBT6; 0.53% of 400,000 active; purified Pol kappa, fluorescent DNA synthesis assay, 10 min; Potency, µM (top dose mostly 107 µM), usual class: inhibitors
# Target sequence (Q9UBT6 whole entry, looked up): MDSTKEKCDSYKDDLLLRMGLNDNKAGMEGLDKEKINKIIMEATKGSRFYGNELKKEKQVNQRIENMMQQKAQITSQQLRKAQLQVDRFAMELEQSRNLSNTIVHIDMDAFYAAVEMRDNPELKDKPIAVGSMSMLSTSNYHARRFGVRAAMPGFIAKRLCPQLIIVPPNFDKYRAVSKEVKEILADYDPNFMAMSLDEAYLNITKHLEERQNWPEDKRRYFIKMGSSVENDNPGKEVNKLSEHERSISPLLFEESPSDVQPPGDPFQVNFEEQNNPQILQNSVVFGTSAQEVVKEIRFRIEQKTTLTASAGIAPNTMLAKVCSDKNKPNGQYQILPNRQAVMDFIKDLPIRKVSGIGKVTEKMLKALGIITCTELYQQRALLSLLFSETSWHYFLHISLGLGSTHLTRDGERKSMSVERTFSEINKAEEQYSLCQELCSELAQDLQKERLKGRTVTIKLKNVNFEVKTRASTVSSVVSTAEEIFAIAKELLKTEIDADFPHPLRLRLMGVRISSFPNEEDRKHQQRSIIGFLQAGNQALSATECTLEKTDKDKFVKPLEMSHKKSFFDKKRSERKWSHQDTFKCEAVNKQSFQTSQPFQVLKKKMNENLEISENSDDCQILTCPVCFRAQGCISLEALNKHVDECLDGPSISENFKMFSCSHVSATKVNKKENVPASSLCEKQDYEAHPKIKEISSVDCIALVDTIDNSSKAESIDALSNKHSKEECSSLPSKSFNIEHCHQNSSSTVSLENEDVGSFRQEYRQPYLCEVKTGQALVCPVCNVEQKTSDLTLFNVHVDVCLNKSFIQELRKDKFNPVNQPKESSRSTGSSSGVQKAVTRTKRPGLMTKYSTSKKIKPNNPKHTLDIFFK
#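 Enzyme at 10 nM met test compounds for 15 min at room temperature. Substrate addition (50 nM final) began the reaction, which was monitored by fluorescence at 0 and 10 min.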
# Pol eta inh – qHTS for Inhibitors of Polymerase Eta; recombinant Pol eta, fluorescent DNA replication assay; 1.2% of 390,000 active; DNA polymerase eta (Homo sapiens), Q9Y253; Potency, µM (series often up to 114 µM), most hits filed as inhibitors; AID 588591, 2011
#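 Pol eta at 10 nM preincubated with compounds 15 min at room temperature; reaction started with fluorescent substrate (50 nM final) and read kinetically at 0 and 10 min.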
# Pol beta inh – qHTS Assay for Inhibitors of DNA Polymerase Beta; P06746; Pol beta primer extension/strand displacement, fluorescence kinetic; Potency, µM (top dose mostly 114 µM), actives largely listed as inhibitors; 1.3% of 340,000 active; AID 485314, 2010
#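 Kinetic readout of DNA synthesis with strand displacement by Pol beta. Compound and 10 nM enzyme sit 15 min at room temperature; 50 nM substrate starts the reaction, read immediately and at 10 min.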
# Hits are given with their value; - = inactive; ? = inconclusive; . = no result shown; ! = not active in a repeat; [ ] = dose if it differs, or a comment. Calls come from the whole dose curve; as a rule, active = well fitted curve in the direction sought with a large enough effect; inconclusive = small, poorly fitted or top-dose-only effect, or another doubt; inactive = no such curve, though single readings can be large; an effect the other way counts as inactive or inconclusive.
SMILES,FEN1 inh,POLI inh,TDP1 inh,Pol kappa inh,Pol eta inh,Pol beta inh
Cc1ccccc1OCC(=O)NNC(=O)c1ccc(-c2ccccc2)cc1,-,79µM,-,-,-,?
COc1ccc(CNc2ncnc3nc[nH]c23)cc1,-,?,-,-,.,.
COc1cccc(-c2cc(C(=O)Nc3cnn(Cc4ccc(F)cc4)c3)no2)c1,-,100µM,-,-,-,-
Cc1oc(-c2ccc(Cl)cc2)cc1-c1nn2c(-c3ccco3)nnc2s1,.,.,?,.,.,20µM
CC(C)c1ccc(-c2noc(SCC(=O)N3CCN(c4ccccc4F)CC3)n2)cc1,-,-,-,-,-,?
CC1=C(C(N)=O)C(c2ccc(C(C)C)cc2)n2nc(SCc3ccccc3)nc2N1 (stereo unspecified),-,-,-,-,-,-
Cc1c(C(=O)O)c(O)cc2c1C(=O)c1c(O)c([C@H]3O[C@H](CO)[C@@H](O)[C@H](O)[C@H]3O)c(O)c(O)c1C2=O,50.1µM,79.4µM,0.708µM!,3.16µM,.,.
COc1ccc2c(c1)O[C@@H](c1cccc(C(F)(F)F)c1)[C@H](OC(=O)NCCOc1ccccc1)C2=O,.,.,-,.,.,.
CC(Oc1ccc(F)cc1)C(=O)Nc1cccc(-c2nn[nH]n2)c1 (stereo unspecified),-,45µM,-,-,45µM,-
COc1cccc(/C=C(/C#N)c2ccc(Cl)cc2)c1OCc1cccc(C(=O)O)c1,-,-,-,-,-,?
Cc1c(C)c2ccc(O[C@@H]3O[C@H](CO)[C@H](O)[C@H](O)[C@H]3O)cc2oc1=O,-,-,.,-,-,-
Cc1ccc(OCCSc2nc(-c3ccccc3C)nc3cc(=O)[nH]n23)cc1Cl,?,?,-,?,89µM,?
O=C(c1cccc(N2C(=O)C3CC=CCC3C2=O)c1)N1CCN(c2ccccc2)CC1 (stereo unspecified),-,-,-,-,-,45µM
COc1ccc(C(=O)COC(=O)c2ccccc2O)c(OC)c1,-,28µM,-,?,25µM,.
O=C(N/N=C/c1ccc([N+](=O)[O-])s1)c1ccncc1,-,?,-,-,-,-
Cc1c(CCNC(=O)c2ccc(Br)o2)sc2nc(-c3ccc(F)cc3)nn12,-,-,-,-,-,-
Cc1cc(N2C(=O)C3C4C=CC(C4)C3C2=O)ccc1NC(=O)c1cccs1 (stereo unspecified),-,?,13µM,-,?,32µM
Cc1ccc(O)c(/C=N/NC(=O)Cc2ccc(Cl)cc2)c1,-,-,.,-,-,25.1µM
Cc1cc(Cl)n2c(nc3ccccc32)c1C#N,-,22µM,-,-,40µM,89µM
Clc1cccc(N2CCN(c3ncnc4c3nc3n4CCCCC3)CC2)c1,-,-,-,-,-,-
Cc1cccc(Nc2nc(C#N)nc(NC3CCCC3)n2)c1,.,.,-,.,.,.
O=c1c2ccccc2nc(-c2ccccc2O)n1Cc1ccccc1,.,.,-,.,.,.
COc1ccc(-c2c[n+]3c4n2CCCCC4=C(c2ccccc2)C3)cc1,-,-,-,-,-,11.2µM
Cc1cc(C)nc(NS(=O)(=O)c2ccc(N/C=C\C(=O)c3ccc(Cl)cc3)cc2)n1,-,?,-,-,-,?
O=C(c1cc(-c2ccco2)nc2ccccc12)N1CCN(Cc2ccccc2)CC1,-,?,-,-,?,.
SMILES,FEN1 inh,POLI inh,TDP1 inh,Pol kappa inh,Pol eta inh,Pol beta inh
O=c1cc2nc(-c3ccccc3F)nc(SCc3ccc(Br)cc3)n2[nH]1,-,?,-,?,?,32µM
CC(=O)NC(=S)Nc1ccc(NC(=S)NC(=O)/C=C/c2ccco2)cc1,-,32µM,.,-,?,?
O=C(O)c1cc(NS(=O)(=O)c2ccc(N3CCOCC3)c([N+](=O)[O-])c2)cc(C(=O)O)c1,-,-,-,-,-,-
CC(=O)Nc1ccc(S(=O)(=O)O)c2cc(S(=O)(=O)O)c(N=Nc3ccc(N=Nc4ccc(S(=O)(=O)O)cc4)c4ccc(S(=O)(=O)O)cc34)c(O)c12,1.26µM,3.16µM,.,1.41µM,.,.
Cc1ccc(S(=O)(=O)N2CCN(C(=O)c3ccccc3)CC2)cc1,-,-,-,-,-,-
O=C(NCCc1ccccc1)/C(=C/c1ccco1)c1ccccc1,-,-,-,-,?,35µM
O=C(O)c1ccccc1O,-,-,-,-,-,-
COc1ccc(-c2cc(C(=O)Nc3cnn(Cc4ccc(F)cc4)c3)no2)cc1OC,-,-,-,-,-,-
COCCNC(=O)c1cc(-c2cccnc2)nc2ccc(Br)cc12,-,-,-,-,-,-
COc1cccc(NS(=O)(=O)c2ccc3[nH]cc(C(=O)NCCc4ccccc4)c(=O)c3c2)c1,-,79µM,-,-,-,?
Cc1cc(N)c2ccccc2[n+]1CCCCCCCCCC[n+]1c(C)cc(N)c2ccccc21,.,?,-,?,-,32µM
CC(=O)N1CCc2cc(S(=O)(=O)CCC(=O)N3CCN(c4ccccc4)CC3)ccc21,-,-,-,-,-,1.3µM
O=C(NCc1ccc(F)cc1)c1cc(-c2ccccn2)nc2ccc(S(=O)(=O)N3CCOCC3)cc12,.,.,.,.,-,.
Cn1c2ccccc2c2cc(/C=N/NC(=O)c3ccc(N)cc3)ccc21,-,?,-,?,?,10µM
CC1(C)CN(CCc2ccccc2)C(=O)[C@H]1CC(=O)Nc1ccccc1,.,.,.,.,-,.
COc1cccc(/C=C(/C#N)c2ccc(F)cc2)c1OCc1cccc(C(=O)O)c1,-,?,-,-,?,40µM
O=C(N/N=C/c1ccncc1)c1ccc(NC(=O)c2cccc(Cl)c2)cc1,-,?,-,?,?,8.9µM
CNc1ccc(Br)cc(C(=O)/C=C/c2ccc(OC)cc2OC)c1=O,?,11µM,.,?,45µM,?
CC(/C=N/NC(=O)c1nnn(-c2nonc2N)c1CN(C)C)=C\c1ccco1,-,20µM,-,79µM,-,-
Cc1ccc(C(c2sc3nc(-c4ccco4)nn3c2O)N2CCOCC2)cc1 (stereo unspecified),-,-,-,-,-,-
C#Cc1ccc([C@H]2C=C(C(=O)OCC=C)O[C@@H](OCc3ccc(CO)cc3)C2)cc1,?,?,.,?,28µM,.
COc1ccc(C(=O)COC(=O)c2ccc(Cl)nc2)cc1OC,-,-,-,-,-,.
O=C(NNC(=O)c1ccc(-c2ccccc2)cc1)c1ccccc1,-,79µM,-,-,?,-
O=C(c1cnc(N2CCCCC2)c2ccccc12)N1CCN(c2ccccc2F)CC1,-,-,-,-,-,-
COc1ccc(OC)c(-c2csc(NC(=O)Cc3ccc(F)cc3)n2)c1,-,-,.,-,-,-
CNc1ccc(Br)cc(C(=O)/C=C/c2ccc(Cl)cc2Cl)c1=O,-,?,-,-,50µM,32µM
COc1ccc(N2Cc3cccc(C(=O)O)c3C2=O)cc1,-,?,8.9µM,?,4µM,7.1µM
COc1ccc(/C=C2\CCCc3c2nc2ccccc2c3C(=O)O)cc1OC,.,.,-,.,.,-

# From PubChem
